ALDH1A1 inh: inhibitors of human aldehyde dehydrogenase 1A1. P00352. Purified ALDH1A1, NADH fluorescence, propionaldehyde substrate. Potency, µM (highest dose often 75.3 µM), without a hit: at the highest dose activity, negative = inhibition, actives largely listed as inhibitors. 220,000 tested, 7.3% active. AID 1030;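 further: potency means the concentration at half of the fitted maximal effect; plate controls were no enzyme wells and a reference inhibitor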
HPGD inh: inhibitors of human 15-hydroxyprostaglandin dehydrogenase (HPGD); P15428; purified HPGD, NADH fluorescence kinetic, PGE2 substrate; Potency, µM, inactives show top-dose activity change, negative = inhibition, hits mostly inhibitors; 150,000 tested, 4.3% active; AID 894; further: potency means the concentration at half of the fitted maximal effect
Target sequence (P15428 whole entry, looked up): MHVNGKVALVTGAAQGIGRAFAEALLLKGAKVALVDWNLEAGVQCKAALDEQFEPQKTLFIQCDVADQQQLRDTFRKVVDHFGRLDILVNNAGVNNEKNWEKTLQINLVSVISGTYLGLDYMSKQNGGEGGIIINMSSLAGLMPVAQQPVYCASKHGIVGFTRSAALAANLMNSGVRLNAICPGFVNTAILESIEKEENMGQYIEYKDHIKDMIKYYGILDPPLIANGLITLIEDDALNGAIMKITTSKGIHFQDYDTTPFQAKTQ
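20 nM HPGD preincubated 15 min at room temperature with compound in 50 mM Tris-HCl pH 8, 0.01% Tween 20. Started with 1 mM NAD+ and 30 uM prostaglandin E2; NADH fluorescence (360/450 nm) read 5 times over 30-s intervals, last minus first.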
PNC assembly inh: inhibitors of perinucleolar compartment assembly; PC3M PTB-GFP, PNC prevalence imaging, 16 h; stronger effect = lower value; activity change (PNC), negative = inhibition, % at 10 µM; 140,000 tested, 3.1% active; AID 2417;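 active means readout at or below -70, meaning at least 70% loss of cells showing the perinucleolar compartment, a nuclear body marking cancer cells; inconclusive means readout between -30 and a set limit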;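 further: plate controls were DMSO wells for no effect and camptothecin positive control wells for full effect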
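Compounds are pinned in duplicate onto adhered PC3M cells stably expressing GFP-tagged PTB and incubated 16 h at 37 C. Cells are then fixed, nuclei stained with Hoechst, and PNC-positive cells counted.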
Numbers without * were called inactive; ? = inconclusive; / = not tested or not shown; [ ] = remark or other dose. Shown are actives, neighbours in structure and some others; about 11% of the full set was active somewhere. Unless noted, the call rests on the fitted dose curve; in most records, active means well fitted inhibition curve with a large enough effect (not every such curve was filed as active); inconclusive means small, poorly fitted or top-dose-only effect, or another doubt; inactive means no such curve, though single readings can be large or run the other way. Unless noted, on the % scale 0 is the no-effect control and ±100 the full control effect.

SMILES	ALDH1A1 inh	HPGD inh	PNC assembly inh
CCCCN(CCCNc1ncnc2nc[nH]c12)c1ccccc1	-2%	-5%	31
CC(C(=O)Nc1ccc(S(=O)(=O)N2CCOCC2)cc1)N1CCN(c2ccccn2)CC1 (centres undefined)	8%	/	/
COc1ccc(C(=O)NC(=S)N2CCOCC2)cc1OC	-4%	/	/
COc1cc(/C=C2/CCC/C(=C\c3cc(O)c(OC)c(Cl)c3)C2=O)cc(Cl)c1O	14µM*	-25%	-5
Cc1c(C#N)c(N=CN(C)C)c(C(=O)c2ccc(Br)cc2)n1-c1ccccc1	22µM*	-8%	?
Cc1ccc(CN2CCN(/N=C/c3ccc(Cl)c([N+](=O)[O-])c3)CC2)cc1	-5%	/	/
CCOc1ccc(N2C(=O)CC(SCCN)C2=O)cc1 (centres undefined)	3.2µM*	-6%	26
CCOc1cc(/C=N/NC(=O)C(=O)NC)cc(Br)c1O	11%	-15%	8
COc1cccc(Nc2ncc3nc(-c4ccccc4)c(=O)n(C[C@H]4CCCO4)c3n2)c1	4%	-6%	/
O=C(NCc1ccccc1)C1=C[C@@H](c2coc3ccccc3c2=O)C[C@@H](OCc2ccc(CO)cc2)O1	7.9µM*	/	/
C=CCOC(=O)C1=C[C@@H](c2ccc(C(F)(F)F)cc2)[C@H](CCCO)[C@@H](OCC)O1	0%	/	/
COc1ccc(NC(=O)N2CC(C)OC(C)C2)cc1OC (centres undefined)	2%	-11%	24
O=S(=O)(c1ccccc1)N1CCC2(CCCN(c3ccccn3)C2)CC1	?	-29%	/
CCN(Cc1ccccc1)C(=O)COC(=O)c1cc(Cl)nc(Cl)c1	3%	/	/
C=CCn1c(=O)/c(=C/c2cc(OC)c(OC)c(OC)c2)s/c1=C(/C#N)c1nc2ccccc2n1C	1.4µM*	-26%	-16
COC(=O)C1=C(C)NC(=O)/C1=C\c1cc(C)n(-c2c(C)cccc2C)c1C	18µM*	-6%	28
COc1ccccc1C(=O)Nc1ccc2c(c1)OCO2	7%	-13%	-7
CC(=O)NC1C2CN3CCN(C2)CC1(Cc1ccccc1)C3 (centres undefined)	17%	-9%	-27
CCOC(=O)C1=C(C)c2ccccc2N(C(=O)OC)C1(C)C(=O)OCC (centres undefined)	32µM*	?	/
COC(=O)c1ccccc1NC(=O)NCC1CCCO1 (centres undefined)	?	?	-122*
CC(C)C1Cc2[nH]c(=O)c(C(=O)O)cc2CO1 (centres undefined)	?	?	-111*
CCOC(C)(C)C	6%	-1%	/
Cc1cc(Cl)ccc1NC(=S)N1CCN(Cc2ccccc2)CC1	0%	-1%	-2
CCCc1c(O)nc(SC2CC(=O)N(c3cc(OC)ccc3OC)C2=O)[nH]c1=O (centres undefined)	-5%	-6%	-9
Nc1ncnc2c1ncn2[C@@H]1O[C@H](C(=O)NC2CC2)[C@@H](O)[C@H]1O	4%	/	/
SMILES	ALDH1A1 inh	HPGD inh	PNC assembly inh
CC(C)CNC(=O)COc1cccc(C(=O)NCc2ccccc2)c1	0%	-16%	40
Cc1cc(NC(=O)CSc2nnnn2Cc2ccccc2)no1	32µM*	2%	-14
CC(C)(CSc1ccccn1)NS(=O)(=O)c1ccccc1	?	0%	81
CC1CCC(NC(=S)NCCN(C)C)CC1 (centres undefined)	1.6µM*	/	/
Cc1ccc(Sc2nc([N+](=O)[O-])nn2C)cc1	17%	-6%	?
Cc1ccc(S(=O)(=O)N(C)Cc2ccc(C(=O)NN=C3C4CC5CC(C4)CC3C5)cc2)cc1	0.5µM*	/	12
CC(=O)Nc1ccc(C(=O)Nc2ccc(S(=O)(=O)NCC3CCCO3)cc2)cc1 (centres undefined)	-1%	-11%	11
COc1ccccc1NC(=O)c1ccc(S(=O)(=O)N(C)C)cc1	-10%	-6%	?
O=C(CC(=O)c1ccccc1O)c1cccc(F)c1	-12%	20µM*	-28
CCOc1ccc(CNC(=O)c2ccc(Sc3ccc(C)cc3)c(NC(C)=O)c2)cc1	-19%	-19%	?
O=C(CNc1ccc(F)cc1)c1ccccc1	13µM*	/	/
Cn1c(C(=O)N2CCCC(C(=O)NCc3cccs3)C2)cc2sccc21 (centres undefined)	?	-25%	-29
COc1ccc(C2C(C(=O)N3CCC(C)CC3)c3ccccc3C(=O)N2C)cc1 (centres undefined)	-5%	-6%	-86*
CC(=O)O[C@H]1CC2(C)[C@@H](C[C@@H](O)[C@H]3[C@@]4(C)CC[C@@H](O)[C@@H](C)[C@@H]4CC[C@@]32C)C1=C(CCC=C(C)C)C(=O)O (some centres undefined)	1%	-6%	/
CN(C)S(=O)(=O)c1ccc(Nc2ccc(-c3ccc4c(c3)OCCO4)nn2)cc1	?	-15%	6
CCOC(=O)CSc1nc(C)c(C(C)=O)cc1C(N)=O	1%	/	/
CCOC(=O)c1c(NC(=O)CSc2nc3cccnc3n2C)sc(C(C)=O)c1C	-2%	-21%	-13
O=C(O)c1ccc(Nc2ccnc3cc(Cl)ccc23)cc1O	-5%[13.5 µM]	-27%	/
CCOC(=O)C1=C(N)OC2=C(C(=O)CCC2)C1c1sccc1C (centres undefined)	7%	-1%	-2
O=c1[nH]c(SCc2n[nH]c(=S)n2-c2ccccc2)nc2sc3c(c12)CCC3	-8%	13µM*	64
O=C(NC1CCCCC1)C1Cc2ccccc2CN1S(=O)(=O)c1ccc(F)cc1 (centres undefined)	5%	-17%	-100*
C=CCNC(=O)/C(=C/c1cccc([N+](=O)[O-])c1)NC(=O)c1ccccc1	3%	/	/
COc1ccc(NC(=O)CSc2ccc3nnc(-c4cccnc4)n3n2)c(OC)c1	40µM*	/	/
CN1CCN(C(=S)c2ccc(N(C)C)cc2)CC1	28µM*	16µM*	15
O=C(/C=C/c1c(F)cccc1Cl)c1ccc(F)cc1	-44%	13µM*	60
SMILES	ALDH1A1 inh	HPGD inh	PNC assembly inh
O=C(NC1=NCCS1)c1ccc(Cl)c(S(=O)(=O)N2CCCCC2)c1	?	-14%	55
O=C(Cn1nc(-c2ccccc2Cl)ccc1=O)Nc1ccc(Br)cc1	7.9µM*	/	/
C/C(CCCO)=N/Nc1ccc([N+](=O)[O-])cc1[N+](=O)[O-]	-4%	/	/
Cc1ccc(N/N=C(/Sc2nnnn2-c2ccccc2)C(=O)c2ccccc2)cc1	3.2µM*	-12%	24
C=CCn1c(SCC(=O)N2CCOCC2)nc(O)cc1=O	2%	-23%	47
COc1ccccc1C(=O)N/C(=C\c1ccccc1)C(=O)NC(C)C(=O)O (centres undefined)	8%	/	/
O=C(CCSc1nnc(-c2ccco2)o1)N1CCOCC1	9%	/	/
Cc1cc(C(=O)COc2cccc3cccnc23)c(C)n1C	?	-6%	?
O=C(CSCc1c(Cl)cccc1Cl)NN=C1CCCC1	1.6µM*	/	/
Cc1ccc(C)c(NC(=S)N(Cc2cccc(Br)c2)CC2CCC(C(=O)O)CC2)c1 (centres undefined)	5%	/	/
O=C(Nn1c(-c2ccc(F)cc2)nc2ccccc2c1=O)C1CCCCC1	?	-6%	7
O=[N+]([O-])c1cc(S(=O)(=O)N2CCCC2)ccc1N/N=C/c1cccnc1	4%	-4%	70
COc1cc2c(cc1OC)C1C(=O)c3ccc4c(c3OC1CO2)C=CC(C)(C)O4 (centres undefined)	2%	-13%	/
COc1ccc(C(=O)Nc2ccc(N3CCN(C(=O)C(C)C)CC3)cc2)cc1[N+](=O)[O-]	5%	-14%	?
NCCSCc1ccccc1Cl	-11%[13.5 µM]	-15%	/
